# Results: paper PMC11006913
# Where a chain is given by its changes, count along the chain named.
# Key:
# Assay in all cases: PBM; 200 nM protein, PBS
# Details in all cases: dsDNA, one strand shown
# [1] = target: T1, SIX6 (Homo sapiens, UniProt O95475 114-200, L167I)
# T1 sequence: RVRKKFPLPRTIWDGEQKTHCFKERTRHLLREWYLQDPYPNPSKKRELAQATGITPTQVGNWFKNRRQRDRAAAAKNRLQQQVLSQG
# [2] = target: T2, SIX6 (Homo sapiens, UniProt O95475 114-200, T139Q)
# T2 sequence: T1 sequence with T26Q, I54L
# [3] = target: HOXA4 (Homo sapiens, UniProt Q00056 201-287, W262R)
# Sequence of HOXA4 (Homo sapiens, UniProt Q00056 201-287, W262R) (Q00056 201-287 W262R): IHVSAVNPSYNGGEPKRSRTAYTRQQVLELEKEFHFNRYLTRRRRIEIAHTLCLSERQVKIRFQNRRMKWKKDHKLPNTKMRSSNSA
# [4] = target: HOXC10 (Homo sapiens, UniProt Q9NYD6 254-340)
# Sequence of HOXC10 (Homo sapiens, UniProt Q9NYD6 254-340) (Q9NYD6 254-340): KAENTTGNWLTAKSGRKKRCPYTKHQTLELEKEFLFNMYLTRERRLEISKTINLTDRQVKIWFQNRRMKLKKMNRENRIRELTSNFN
# [5] = target: HOXA4 (Homo sapiens, UniProt Q00056 201-287, R217L)
# Sequence of HOXA4 (Homo sapiens, UniProt Q00056 201-287, R217L) (Q00056 201-287 R217L): as the sequence (Q00056 201-287 W262R) above, with R17L, R62W counted along it
# [6] = target: HOXA4 (Homo sapiens, UniProt Q00056 201-287)
# Sequence of HOXA4 (Homo sapiens, UniProt Q00056 201-287) (Q00056 201-287): as the sequence (Q00056 201-287 W262R) above, with R62W counted along it
# [7] = target: HOXC10 (Homo sapiens, UniProt Q9NYD6 254-340, K271E)
# Sequence of HOXC10 (Homo sapiens, UniProt Q9NYD6 254-340, K271E) (Q9NYD6 254-340 K271E): as the sequence (Q9NYD6 254-340) above, with K18E counted along it
# [8] = target: HOXA4 (Homo sapiens, UniProt Q00056 201-287, W262F)
# Sequence of HOXA4 (Homo sapiens, UniProt Q00056 201-287, W262F) (Q00056 201-287 W262F): as the sequence (Q00056 201-287 W262R) above, with R62F counted along it
# [9] = target: PRRX1 (Homo sapiens, UniProt P54821 80-166, F113S)
# Sequence of PRRX1 (Homo sapiens, UniProt P54821 80-166, F113S) (P54821 80-166 F113S): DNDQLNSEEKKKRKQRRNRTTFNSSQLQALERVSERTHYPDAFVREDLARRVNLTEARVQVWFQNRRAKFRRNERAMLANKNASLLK
# [10] = target: HOXA2 (Homo sapiens, UniProt O43364 129-215, R185T)
# Sequence of HOXA2 (Homo sapiens, UniProt O43364 129-215, R185T) (O43364 129-215 R185T): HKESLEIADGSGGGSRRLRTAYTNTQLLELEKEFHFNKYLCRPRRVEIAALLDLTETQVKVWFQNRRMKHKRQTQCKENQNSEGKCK
# [11] = target: T3, NKX2-6 (Homo sapiens, UniProt A6NCS4 118-204)
# T3 sequence: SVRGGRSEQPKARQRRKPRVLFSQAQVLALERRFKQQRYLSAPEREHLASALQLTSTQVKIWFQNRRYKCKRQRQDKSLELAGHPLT
# [12] = target: HOXA2 (Homo sapiens, UniProt O43364 129-215, R185K)
# Sequence of HOXA2 (Homo sapiens, UniProt O43364 129-215, R185K) (O43364 129-215 R185K): as the sequence (O43364 129-215 R185T) above, with T57K counted along it
# [13] = target: T4, NKX2-6 (Homo sapiens, UniProt A6NCS4 118-204, F151L)
# T4 sequence: T3 sequence with F34L
# [14] = target: HOXA2 (Homo sapiens, UniProt O43364 129-215, Y150S)
# Sequence of HOXA2 (Homo sapiens, UniProt O43364 129-215, Y150S) (O43364 129-215 Y150S): as the sequence (O43364 129-215 R185T) above, with Y22S, T57R counted along it
# [15] = target: PRRX1 (Homo sapiens, UniProt P54821 80-166)
# Sequence of PRRX1 (Homo sapiens, UniProt P54821 80-166) (P54821 80-166): as the sequence (P54821 80-166 F113S) above, with S34F counted along it
# [16] = target: HOXA2 (Homo sapiens, UniProt O43364 129-215)
# Sequence of HOXA2 (Homo sapiens, UniProt O43364 129-215) (O43364 129-215): as the sequence (O43364 129-215 R185T) above, with T57R counted along it
# [17] = target: MSX2 (Homo sapiens, UniProt P35548 130-214, R199I)
# Sequence of MSX2 (Homo sapiens, UniProt P35548 130-214, R199I) (P35548 130-214 R199I): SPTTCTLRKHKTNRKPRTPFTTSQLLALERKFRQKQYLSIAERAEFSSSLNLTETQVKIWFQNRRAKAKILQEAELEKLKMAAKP
# [18] = target: MSX2 (Homo sapiens, UniProt P35548 130-214)
# Sequence of MSX2 (Homo sapiens, UniProt P35548 130-214) (P35548 130-214): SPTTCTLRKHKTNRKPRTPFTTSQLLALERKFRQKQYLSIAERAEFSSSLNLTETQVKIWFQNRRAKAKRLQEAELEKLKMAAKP
# [19] = target: MSX2 (Homo sapiens, UniProt P35548 130-214, F161Y)
# Sequence of MSX2 (Homo sapiens, UniProt P35548 130-214, F161Y) (P35548 130-214 F161Y): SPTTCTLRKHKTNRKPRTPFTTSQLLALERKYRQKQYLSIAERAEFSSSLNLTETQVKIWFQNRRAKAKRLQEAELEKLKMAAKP
# [20] = target: ALX4 (Homo sapiens, UniProt Q9H161 200-286)
# Sequence of ALX4 (Homo sapiens, UniProt Q9H161 200-286) (Q9H161 200-286): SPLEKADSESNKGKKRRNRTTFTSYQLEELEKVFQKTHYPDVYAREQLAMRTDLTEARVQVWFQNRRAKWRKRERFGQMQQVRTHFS
# [21] = target: ALX4 (Homo sapiens, UniProt Q9H161 200-286, Q225E)
# Sequence of ALX4 (Homo sapiens, UniProt Q9H161 200-286, Q225E) (Q9H161 200-286 Q225E): as the sequence (Q9H161 200-286) above, with Q26E counted along it
# [22] = target: HOXB6 (Homo sapiens, UniProt P17509 132-218, K202E)
# Sequence of HOXB6 (Homo sapiens, UniProt P17509 132-218, K202E) (P17509 132-218 K202E): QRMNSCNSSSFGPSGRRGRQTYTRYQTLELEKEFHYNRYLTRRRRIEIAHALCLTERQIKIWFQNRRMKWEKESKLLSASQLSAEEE
# [23] = target: HOXB6 (Homo sapiens, UniProt P17509 132-218)
# Sequence of HOXB6 (Homo sapiens, UniProt P17509 132-218) (P17509 132-218): as the sequence (P17509 132-218 K202E) above, with E71K counted along it
sequence,measurement,setting,value
AGGGATCA,binding signal,[1],"11.1 upbm affinity estimate (log intensity, higher = more binding, comparable within an allelic series)"
same,binding signal,[2],"11.1 upbm affinity estimate (log intensity, higher = more binding, comparable within an allelic series)"
CCCCACGG,binding signal,[3],"9.8 upbm affinity estimate (log intensity, higher = more binding, comparable within an allelic series)"
same,binding signal,[4],"10.1 upbm affinity estimate (log intensity, higher = more binding, comparable within an allelic series)"
same,binding signal,[5],"9.68 upbm affinity estimate (log intensity, higher = more binding, comparable within an allelic series)"
same,binding signal,[6],"9.82 upbm affinity estimate (log intensity, higher = more binding, comparable within an allelic series)"
same,binding signal,[7],"10 upbm affinity estimate (log intensity, higher = more binding, comparable within an allelic series)"
same,binding signal,[8],"9.88 upbm affinity estimate (log intensity, higher = more binding, comparable within an allelic series)"
GCCCCGAC,binding signal,[3],"9.84 upbm affinity estimate (log intensity, higher = more binding, comparable within an allelic series)"
same,binding signal,[4],"10.1 upbm affinity estimate (log intensity, higher = more binding, comparable within an allelic series)"
same,binding signal,[9],"9.25 upbm affinity estimate (log intensity, higher = more binding, comparable within an allelic series)"
same,binding signal,[10],"7.21 upbm affinity estimate (log intensity, higher = more binding, comparable within an allelic series)"
same,binding signal,[5],"9.94 upbm affinity estimate (log intensity, higher = more binding, comparable within an allelic series)"
same,binding signal,[11],"9.63 upbm affinity estimate (log intensity, higher = more binding, comparable within an allelic series)"
same,binding signal,[12],"10.4 upbm affinity estimate (log intensity, higher = more binding, comparable within an allelic series)"
same,binding signal,[6],"9.87 upbm affinity estimate (log intensity, higher = more binding, comparable within an allelic series)"
same,binding signal,[7],"10.1 upbm affinity estimate (log intensity, higher = more binding, comparable within an allelic series)"
same,binding signal,[13],"9.35 upbm affinity estimate (log intensity, higher = more binding, comparable within an allelic series)"
same,binding signal,[14],"10.5 upbm affinity estimate (log intensity, higher = more binding, comparable within an allelic series)"
same,binding signal,[8],"10.1 upbm affinity estimate (log intensity, higher = more binding, comparable within an allelic series)"
same,binding signal,[15],"9.52 upbm affinity estimate (log intensity, higher = more binding, comparable within an allelic series)"
same,binding signal,[16],"7.3 upbm affinity estimate (log intensity, higher = more binding, comparable within an allelic series)"
CCCCCCAG,binding signal,[3],"9.46 upbm affinity estimate (log intensity, higher = more binding, comparable within an allelic series)"
same,binding signal,[9],"9 upbm affinity estimate (log intensity, higher = more binding, comparable within an allelic series)"
same,binding signal,[10],"6.72 upbm affinity estimate (log intensity, higher = more binding, comparable within an allelic series)"
same,binding signal,[5],"9.39 upbm affinity estimate (log intensity, higher = more binding, comparable within an allelic series)"
same,binding signal,[17],"9.41 upbm affinity estimate (log intensity, higher = more binding, comparable within an allelic series)"
same,binding signal,[12],"9.81 upbm affinity estimate (log intensity, higher = more binding, comparable within an allelic series)"
same,binding signal,[6],"9.42 upbm affinity estimate (log intensity, higher = more binding, comparable within an allelic series)"
same,binding signal,[18],"9.49 upbm affinity estimate (log intensity, higher = more binding, comparable within an allelic series)"
same,binding signal,[19],"9.5 upbm affinity estimate (log intensity, higher = more binding, comparable within an allelic series)"
same,binding signal,[14],"10.1 upbm affinity estimate (log intensity, higher = more binding, comparable within an allelic series)"
same,binding signal,[8],"9.4 upbm affinity estimate (log intensity, higher = more binding, comparable within an allelic series)"
same,binding signal,[15],"9.37 upbm affinity estimate (log intensity, higher = more binding, comparable within an allelic series)"
same,binding signal,[16],"6.91 upbm affinity estimate (log intensity, higher = more binding, comparable within an allelic series)"
ACCTTCGC,binding signal,[3],"9.98 upbm affinity estimate (log intensity, higher = more binding, comparable within an allelic series)"
same,binding signal,[20],"8.16 upbm affinity estimate (log intensity, higher = more binding, comparable within an allelic series)"
same,binding signal,[21],"8.2 upbm affinity estimate (log intensity, higher = more binding, comparable within an allelic series)"
same,binding signal,[5],"9.99 upbm affinity estimate (log intensity, higher = more binding, comparable within an allelic series)"
same,binding signal,[6],"9.8 upbm affinity estimate (log intensity, higher = more binding, comparable within an allelic series)"
same,binding signal,[8],"10.1 upbm affinity estimate (log intensity, higher = more binding, comparable within an allelic series)"
GCCCGGAC,binding signal,[3],"9.85 upbm affinity estimate (log intensity, higher = more binding, comparable within an allelic series)"
same,binding signal,[22],"9.01 upbm affinity estimate (log intensity, higher = more binding, comparable within an allelic series)"
same,binding signal,[5],"9.75 upbm affinity estimate (log intensity, higher = more binding, comparable within an allelic series)"
same,binding signal,[17],"9.48 upbm affinity estimate (log intensity, higher = more binding, comparable within an allelic series)"
same,binding signal,[6],"9.68 upbm affinity estimate (log intensity, higher = more binding, comparable within an allelic series)"
same,binding signal,[18],"9.46 upbm affinity estimate (log intensity, higher = more binding, comparable within an allelic series)"
same,binding signal,[19],"9.5 upbm affinity estimate (log intensity, higher = more binding, comparable within an allelic series)"
same,binding signal,[8],"9.88 upbm affinity estimate (log intensity, higher = more binding, comparable within an allelic series)"
same,binding signal,[23],"8.94 upbm affinity estimate (log intensity, higher = more binding, comparable within an allelic series)"
